High-throughput results: PubChem, several laboratories
CFTR F508del cor – F508del CFTR correction, initial screen, CFBE line, single point; CFBE cells, YFP halide quenching; stimulated with forskolin plus potentiator P3; % fluorescence drop versus neutral controls; activity (quench increase), % at 7.58 µM; hit rate 0.36% among 350,000;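 active = mean added fluorescence quench of at least 8% versus neutral control, with both replicates also reaching 8%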;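 note: cells transiently co-express mutant CFTR-F508del with the halide-sensitive YFP; corrector assay measuring rescue of mutant channel to the surface after 24 h compound exposure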
SKN-1 inh – suppressors of acrylamide-induced Pgst-4::GFP reporter in worms, primary screen, SKN-1 inhibitor project, whole organism, uHTS, GFP/RFP fluorescence ratio, strain VP596; C. elegans VP596 Pgst-4::GFP/RFP ratio, 24 h; inhibition, % at 21.8 µM; hit rate 0.49% among 360,000; AID 624304, 2012;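 active = interference check ratio from 0.5 to 1.5 plus GFP to RFP signal ratio inhibition reaching or exceeding a fixed threshold, cut at about 30% in these data, passing the limit was not always enough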
MPTP block – mitochondrial permeability transition pore inhibitors, primary screen, biochemical, isolated mouse mitochondria, absorbance; AID 602449, 2012; Ca2+ swelling absorbance, 30 min; hit rate 1.4% among 360,000; inhibition, % at 10 µM;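 active = inhibition of 50% or more, scaled per plate between neutral and stimulator controls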
ATG4B inhibitor – ATG4B protease inhibitors, primary screen, biochemical, fluorescence, uHTS | Cysteine protease ATG4B (Homo sapiens), Q9Y4P1 | ATG4B cleavage of LC3-PLA2, NBD-HPC fluorescence, 1 h | inhibition, % at 8.33 µM | hit rate 0.51% among 340,000 | AID 504462, 2011; in the data active = inhibition above about 40%
Target sequence (Q9Y4P1 whole entry, looked up): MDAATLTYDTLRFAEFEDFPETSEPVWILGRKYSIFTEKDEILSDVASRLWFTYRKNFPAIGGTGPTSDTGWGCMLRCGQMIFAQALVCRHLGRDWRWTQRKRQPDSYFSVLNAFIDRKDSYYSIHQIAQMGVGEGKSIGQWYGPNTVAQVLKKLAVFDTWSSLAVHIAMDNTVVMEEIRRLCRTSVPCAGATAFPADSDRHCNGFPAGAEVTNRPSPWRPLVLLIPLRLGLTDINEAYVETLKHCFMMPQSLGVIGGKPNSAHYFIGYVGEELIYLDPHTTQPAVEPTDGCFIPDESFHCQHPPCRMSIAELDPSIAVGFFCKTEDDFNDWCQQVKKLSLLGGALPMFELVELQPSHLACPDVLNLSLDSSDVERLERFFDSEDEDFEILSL
NRP1-CendR mod – modulators of CendR peptide binding to NRP-1, primary screen, biochemical, fluorescence polarization, uHTS; hit rate 0.85% among 360,000; Neuropilin-1 (Homo sapiens), O14786; inhibition, % at 25 µM; FAM-RPARPAR peptide binding to NRP-1;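 active = inhibition or corrected inhibition above about 18%, plus a signal ratio from 0.5 to 1.5, limit read from the data, passing the limit was not always enough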
MPTP counter – fluorescence retest of MPTP screen hits in isolated mitochondria, single concentration. shares compounds with MPTP block. membrane potential, Rhodamine 123 fluorescence. inhibition, % at 10 µM. hit rate 78% among 5,000. AID 624504, 2012; in the data active = inhibition above about 22%
MPTP swell DR – mitochondrial permeability transition pore inhibitors, dose response, biochemical, absorbance, uHTS hits | shares compounds with MPTP block | isolated mitochondria swelling | IC50, µM | hit rate 58% among 780 | AID 651561, 2012; in the data active = IC50 below about 20 µM
MPTP cs DR – fluorescent counter-screen in isolated mitochondria, dose response, counter-screen for MPTP inhibitor project, biochemical, fluorescence, uHTS hits | shares compounds with MPTP block | isolated mitochondria counterscreen, fluorescence read-out | IC50, µM | hit rate 49% among 780 | AID 651564, 2012; in the data active = IC50 below about 80 µM
Of the large screens only hits and unclear results are named; the others gave an inactive call (follow-up assays come after a bar, where shown). Compounds with a hit are over-represented: about 2.7% of the library has one in this group of screens.

S=C(Nc1cccc(Cl)c1)Nc1cccc2cnccc12	MPTP block 96.8 (no result: CFTR F508del cor) | MPTP counter 99.3
C[C@@H]1CCCCO[C@@H](CN(C)C(=O)CCC(F)(F)F)[C@H](C)CN([C@@H](C)CO)C(=O)c2cc(NC(=O)c3ccccc3)ccc2O1	none (no result: SKN-1 inh, MPTP block, ATG4B inhibitor, NRP1-CendR mod)
C[C@@H]1CCCCO[C@H](CN(C)S(=O)(=O)c2cccs2)[C@@H](C)CN([C@@H](C)CO)C(=O)c2cc(NS(=O)(=O)c3ccc(F)cc3)ccc2O1	none (no result: SKN-1 inh, MPTP block, ATG4B inhibitor, NRP1-CendR mod)
COc1ccc(C2=NOC(Cn3nc(-c4ccccc4)cc3C(=O)NCc3cccc(Br)c3)C2)cc1 (stereo not given)	none
CCC(=O)N1[C@H](CN(CC)C(=O)c2cccc(F)c2)[C@@H](c2ccccc2)[C@@H]1CO	none (no result: SKN-1 inh, MPTP block, ATG4B inhibitor, NRP1-CendR mod)
COc1ccc(C(=O)Nc2ccc(C(=O)c3ccccc3)cc2)cc1	MPTP block 62 | MPTP counter 41
CCOC(=O)C1CCCN(S(=O)(=O)c2ccc(S(=O)(=O)N3CCCC3)cc2)C1 (stereo not given)	MPTP block 62 | MPTP counter 74
CCS(=O)(=O)Nc1ccc2c(c1)C(=O)N(C)[C@@H]1CC[C@@H](CC(=O)NCc3ccc(OC)cc3)O[C@H]1CO2	none (no result: SKN-1 inh, MPTP block, ATG4B inhibitor, NRP1-CendR mod)
CCN(CC)C(=O)CSc1ccc(C(F)(F)F)cc1[N+](=O)[O-]	none (no result: CFTR F508del cor)
Cc1ccc(S(=O)(=O)N(C)C[C@H]2OCCCC[C@H](C)Oc3ccc(NC(=O)Nc4cccc5ccccc45)cc3C(=O)N([C@@H](C)CO)C[C@@H]2C)cc1	none (no result: SKN-1 inh, MPTP block, ATG4B inhibitor, NRP1-CendR mod)
Cc1cc(Cl)ccc1NC(=S)NCCC(c1ccccc1)c1ccccc1	MPTP block 100 (no result: CFTR F508del cor) | MPTP counter 97
COc1ccc2c3c(n(C)c2c1)[C@H](CO)N(C(=O)Nc1ccc(F)cc1)CC31CN(C(=O)CN2CCOCC2)C1	none (no result: SKN-1 inh, MPTP block, ATG4B inhibitor, NRP1-CendR mod)
O=C(NCc1ccc2c(c1)OCO2)Nc1ccc([N+](=O)[O-])cc1	MPTP block 81 | MPTP counter 83
CO[C@@H]1CN(C)C(=O)c2ccc(NC(=O)c3ccc(F)cc3)cc2OC[C@H](C)NC[C@H]1C	none (no result: SKN-1 inh, MPTP block, ATG4B inhibitor, NRP1-CendR mod)
C[C@H]1CCCCO[C@H](CN(C)C(=O)Nc2ccc3c(c2)OCO3)[C@@H](C)CN([C@@H](C)CO)C(=O)c2cc(NC(=O)CCC(F)(F)F)ccc2O1	none (no result: SKN-1 inh, MPTP block, ATG4B inhibitor, NRP1-CendR mod)
COc1ccccc1-[n+]1c(C)cc(/C=C2\Sc3ccccc3N2C)cc1C	MPTP block 104 | MPTP counter 102
C[C@@H]1CN([C@@H](C)CO)C(=O)Cc2cc(NC(=O)Nc3ccc(C(F)(F)F)cc3)ccc2O[C@H]1CN(C)Cc1ccncc1	none (no result: SKN-1 inh, MPTP block, ATG4B inhibitor, NRP1-CendR mod)
CC1CCC(C(C)C)C(OCC(O)CNC(C)c2ccccc2)C1 (stereo not given)	MPTP block 77 | MPTP counter 25
FC(F)Oc1ccc(NC(=S)NCc2ccccc2)cc1Cl	MPTP block 100 (no result: CFTR F508del cor) | MPTP counter 82
Cc1nc2ccc(NC(=O)c3ccc(Cl)c(S(=O)(=O)N(C)c4ccccc4)c3)cc2s1	MPTP block 74 (no result: CFTR F508del cor) | MPTP counter 69
COCC(=O)N(C)C[C@H]1Oc2ncc(C#Cc3ccc(F)cc3)cc2C(=O)N([C@@H](C)CO)C[C@H]1C	none (no result: SKN-1 inh, MPTP block, ATG4B inhibitor, NRP1-CendR mod)
CCC(=O)N1[C@@H]2Cn3c(cccc3=O)[C@H]1[C@@H](C(=O)NC1CCC1)[C@@H]2CO	none (no result: SKN-1 inh, MPTP block, ATG4B inhibitor, NRP1-CendR mod)
CC(=O)N(C)C[C@@H]1Oc2cc(-c3ccc(C#N)cc3)ccc2S(=O)(=O)N([C@@H](C)CO)C[C@H]1C	none (no result: SKN-1 inh, MPTP block, ATG4B inhibitor, NRP1-CendR mod)
COc1ccc(S(=O)(=O)N(C)C[C@@H]2OCCCC[C@@H](C)Oc3ccc(NC(=O)Nc4ccc5c(c4)OCO5)cc3C(=O)N([C@@H](C)CO)C[C@@H]2C)cc1	none (no result: SKN-1 inh, MPTP block, ATG4B inhibitor, NRP1-CendR mod)
O=S(=O)(c1cccc(NC(=S)N2CCN(c3cccc(Cl)c3)CC2)c1)C(F)F	MPTP block 77 | MPTP counter 86
Cc1noc(C)c1NC(=O)N(C)C[C@@H]1Oc2c(NS(=O)(=O)c3ccc(F)cc3)cccc2C(=O)N([C@@H](C)CO)C[C@@H]1C	none (no result: SKN-1 inh, MPTP block, ATG4B inhibitor, NRP1-CendR mod)
C[C@H]1CCCCO[C@H](CN(C)C(=O)NC2CCCCC2)[C@@H](C)CN([C@@H](C)CO)C(=O)c2cc(NS(C)(=O)=O)ccc2O1	none (no result: SKN-1 inh, MPTP block, ATG4B inhibitor, NRP1-CendR mod)
O=C(C[n+]1cccc2ccccc21)c1ccc(Br)cc1	none
Cc1cc(/C=N/n2c(COc3ccccc3C)nc3ccccc3c2=O)c(O)c([N+](=O)[O-])c1	CFTR F508del cor 8.2, MPTP block 70.5 | MPTP counter 39.2
COC(=O)C[C@@H]1C[C@H]2c3cc(N)ccc3O[C@H]2[C@@H](CO)O1	none (no result: SKN-1 inh, MPTP block, ATG4B inhibitor, NRP1-CendR mod)
CN(C)CCCNC(=O)C[C@H]1CC[C@H]2[C@@H](COC[C@H](O)CN2S(=O)(=O)c2ccc(F)cc2)O1	none (no result: SKN-1 inh, MPTP block, ATG4B inhibitor, NRP1-CendR mod)
N#CC(c1ccccc1)c1ccc2c(C(F)(F)F)cc(C(F)(F)F)nc2n1 (stereo not given)	MPTP block 93 (no result: CFTR F508del cor) | MPTP counter 70
CCOC(=O)C1CCN(C(=O)Nc2cc(Cl)cc(Cl)c2)CC1	MPTP block 78 | MPTP counter 92
O=C(Nc1cccc(F)c1)Nc1cccc(Cl)c1	MPTP block 88 | MPTP counter 80
CC(C)NC(=O)Nc1ccc2c(c1)CC(=O)N([C@@H](C)CO)C[C@H](C)[C@@H](CN(C)S(=O)(=O)c1ccccc1)O2	none (no result: SKN-1 inh, MPTP block, ATG4B inhibitor, NRP1-CendR mod)
O=C1NC(=S)S/C1=C/c1ccc(N2CCOCC2)o1	none (no result: CFTR F508del cor)
CCNC(=S)NNC(=O)c1cc(-c2ccccc2C)nc2ccccc12	none (no result: CFTR F508del cor)
O=S(=O)(Nc1nc2ccccc2nc1N1CCN(c2ccccc2)CC1)c1ccc(F)cc1	MPTP block 79 | MPTP counter 72
O=C(CSc1ncnc2ccccc12)c1ccc2c(c1)OCCO2	MPTP block 58.5 | MPTP counter 65.0
CN(C)c1ccc(/C=C/c2ccc3ccccc3[n+]2C)cc1	MPTP block 109 (no result: CFTR F508del cor) | MPTP counter 68
CC(=O)c1ccc(NC(=O)CSc2nc3nn(-c4ccccc4)c(=O)c-3c3n2CCCCC3)cc1	none
OCCN1CCN(CC/C=C2/c3ccccc3Sc3ccc(Cl)cc32)CC1	MPTP block 94 | MPTP counter inactive
O=C(NCc1csc2ccccc12)Nc1cc(Cl)cc(Cl)c1	MPTP block 86 | MPTP counter 76
CCc1ccc(NC(=O)[C@H](Cc2c[nH]c3ccccc23)NC(=O)[C@@H]2Cc3ccccc3CN2)cc1	MPTP block 72 | MPTP counter inactive | MPTP swell DR 7.6 | MPTP cs DR inactive
CC(=O)N1[C@H](CO)[C@@H](c2ccccc2)[C@H]1CNC(=O)CN1CCOCC1	none (no result: SKN-1 inh, MPTP block, ATG4B inhibitor, NRP1-CendR mod)
C[C@@H](NC(=O)C[C@H]1CC[C@@H](NC(=O)C2CC2)[C@H](CO)O1)c1ccccc1	none (no result: SKN-1 inh, MPTP block, ATG4B inhibitor, NRP1-CendR mod)
COC(=O)c1cc(CSc2nc3ccccc3c(=O)n2C)oc1C	MPTP block 84 | MPTP counter 93
